This is part of a sample that, as a whole, favours compounds with a hit. Of some 79,000 tested, about 15% had one in any assay. A number with no mark means an inactive call. Active and inactive are the calls of the source. Cut-off read from the data, not from the text of the source: active = growth inhibition above about 70%; inactive = the rest.
Columns and labels:
[1] = NCI Yeast Anticancer Drug Screen. Data for the rad50 strain (AID 155);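 note: 0% = growth of vehicle-only cultures of the same strain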; settings: S. cerevisiae rad50 strain growth inhibition; at 50.0 µM; active compounds read high
In short: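 Inhibition values express reduced yeast growth in compound-treated cultures relative to vehicle-treated controls.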

[2] = NCI Yeast Anticancer Drug Screen. Data for the mec2-1 strain (AID 157); settings: S. cerevisiae mec2-1 strain, at 50.0 µM, active compounds read high
In short: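 Mutant yeast (mec2-1) grown with compound; growth inhibition relative to vehicle control reported.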

[3] = NCI Yeast Anticancer Drug Screen. Data for the sgs1 mgt1 strain (AID 161);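 note: 0% = growth of cultures given vehicle only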; settings: S. cerevisiae sgs1 mgt1 strain, at 50.0 µM, active compounds read high
In short: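 Growth of a repair-deficient yeast mutant was monitored after compound treatment and expressed as inhibition relative to vehicle-treated cultures.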

[4] = NCI Yeast Anticancer Drug Screen. Data for the cln2 rad14 strain (AID 165);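 note: 0% = growth equal to vehicle treated cultures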; settings: S. cerevisiae cln2 rad14 strain, at 50.0 µM, active compounds read high
In short: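 Readout is yeast growth inhibition versus vehicle-treated controls, using a strain with cln2 and rad14 alterations exposed to compound.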

[5] = NCI Yeast Anticancer Drug Screen. Data for the bub3 strain (AID 167); settings: S. cerevisiae bub3 mutant strain, at 50.0 µM, active compounds read high
In short: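 Steps: expose the mutant yeast strain to compound; grow alongside vehicle-treated cultures; measure growth; express inhibition against the vehicle cultures.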

[6] = NCI Yeast Anticancer Drug Screen. Data for the mlh1 rad18 strain (AID 175); settings: S. cerevisiae mlh1 rad18 strain growth inhibition; at 50.0 µM; active compounds read high
In short: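 Genetically defined yeast (DNA repair-deficient) exposed to compounds; growth inhibition determined relative to vehicle.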

Compound	growth inhibition [1]	growth inhibition [2]	growth inhibition [3]	growth inhibition [4]	growth inhibition [5]	growth inhibition [6]
CSCCC(O)C(=O)O (configuration not stated)	21.8%	-7.4%	19.5%	28.2%	-2.55%	17%
C(=N\N1CCN(/N=C/c2cccc3ccccc23)CC1)/c1cccc2ccccc12	16.2%	6.85%	19%	18.5%	-0.65%	3.4%
COC(=O)c1nc(N)nc(C(=O)OC)c1C(=O)c1cccnc1	-15.2%	-17.8%	-0.35%	-15.3%	-4.7%	10.1%
COc1cc(C)c(O)c(C/C=C(\C)CC2=C[C@@]3(C)CCC[C@@]3(C)[C@]3(CC(O)C(C)(C)O3)O2)c1 (some centres not stated)	21.1%	6.2%	-8.5%	4.75%	4.95%	10%
COc1ccc(CC(N)C(=O)OCCCl)cc1 (configuration not stated)	6.65%	-0.4%	13.8%	10%	0.3%	12%
Clc1ccc(-c2nnc(C34CC5CC(CC(C5)C3)C4)o2)cc1	-12.1%	-8.65%	-11.3%	2.3%	-8.5%	-18.6%
Brc1cccc(CCOCc2ccccc2)c1	8.45%	-11.6%	-4.3%	2.05%	0.5%	-3.9%
Cc1cc(C)c(C(=O)OCCN(C)C)c(C)c1	10.8%	2%	9.9%	-5.25%	0.5%	-0.6%
O=C(N/C=C\NC(=O)Nc1cccc(Cl)c1)Nc1cccc(Cl)c1	40.8%	16.1%	15.8%	15.8%	-1.95%	18.8%
CC[N+](C)(CC)CCOc1ccc(Cc2nc3c([nH]2)c(=O)n(C)c(=O)n3C)cc1	8.15%	5.9%	13.8%	-4.4%	-9.6%	19.6%
CC1CC(C)OC2(CCCC2)O1 (configuration not stated)	8.45%	-8.05%	2.2%	-12.8%	4.05%	-5.3%
CCC(CC)C(=O)NC	-4.25%	-5.2%	-3.5%	2.2%	-0.85%	-1.8%
CCCCOP(=O)(OCCCC)/C(C#N)=C/c1ccco1	-67.7%	-65.6%	-50.1%	-42.1%	-29.8%	-79.4%
COC(=O)C(=O)C1(C)CCc2c(ccc3ccc(OC)cc23)C1=O (configuration not stated)	-32.8%	-3.1%	-5.9%	-31.9%	19.9%	-5.65%
CNC(=O)c1nnn(Cc2ccc(OC)cc2)c1Cl	-8.05%	-8.9%	-14.7%	-69%	-1.3%	-8.15%
O=C1c2cccc3cc([N+](=O)[O-])cc(c23)C(=O)N1Cc1cccnc1	42.5%	15.6%	38.6%	19%	10.5%	10.8%
O=S(=O)(Oc1ccc(-c2ccccc2)cc1Br)c1ccccc1	13%	-0.85%	5.55%	8.3%	1.8%	-5.6%
ClC1=Cc2cccc3cccc1c23	1.55%	6.15%	0.2%	2.5%	12.4%	3.8%
CCOC1CCCC(OCC)O1 (configuration not stated)	-44.4%	-48.5%	-19.9%	12%	-37.6%	-27.9%

Compound	growth inhibition [1]	growth inhibition [2]	growth inhibition [3]	growth inhibition [4]	growth inhibition [5]	growth inhibition [6]
CCOC(=O)/C=C\n1c(=O)cc(C)c2ccccc21	8.85%	23.7%	7.45%	18.4%	-2.75%	-1.15%
O=[N+]([O-])c1ccc(-c2nnn(C3CC3)c2N2CCCCC2)cc1	-7.85%	-5.6%	-3.4%	-0.5%	-4.35%	5.15%
CCCc1nc(CCC)nc(CCC)n1	-13.8%	-5.35%	-10.2%	-6.5%	5.55%	-14.7%
OCC1OC(Oc2ccccc2)C(O)C(O)C1O (configuration not stated)	8.15%	30.6%	21.8%	-1%	33%	24.1%
Nc1cccc(C(=O)Nc2ccc3c(O)cc(S(=O)(=O)O)cc3c2)c1	15.2%	-3.1%	11.9%	-30.4%	-12.4%	7.05%
NC(C(=O)O)C(SCc1ccccc1)c1cccc(O)c1 (configuration not stated)	-3.2%	14.3%	18.7%	-26.4%	-1.3%	-0.7%
O=[N+]([O-])c1cc(F)ccc1-c1ccc(F)cc1	2.35%	-4.85%	0.7%	-20.7%	2.8%	20.4%
CC(=O)c1cc([N+](=O)[O-])c(O)c([N+](=O)[O-])c1O	20.4%	-2.2%	-14.6%	12.2%	7.8%	8.65%
COc1ccccc1C(=O)C1OC1c1ccc(Cl)cc1Cl (configuration not stated)	19.1%	-9.7%	-6.9%	-32%	6.85%	5.05%
COc1ccc2cc(C(C)C(O)c3cc(F)c(F)c(F)c3F)ccc2c1 (configuration not stated)	-21.1%	-30.3%	-10.7%	0.15%	-1.25%	-20.5%
COC(=O)C(N)CSc1ccc([N+](=O)[O-])cc1[N+](=O)[O-] (configuration not stated)	37.5%	39.5%	40.2%	25.1%	16.1%	48.9%
CCN(CC)CCOC(=O)c1c2nc3c(C(=O)OCCN(CC)CC)ccc(C)c3oc-2c(C)c(=O)c1N	79.5% (active)	35.9%	42.1%	-5.2%	61.9%	36.3%
CC(=O)Nc1cc(Cl)cc2c1[nH]c(=O)c1ccccc12	9.75%	5.35%	-2%	-7%	9.25%	1.05%
O=C1CN(CCN2CCCCC2)CC(=O)N2Cc3ccccc3CN12	-10.1%	2.85%	12.1%	-1.55%	7.8%	14.2%
O=C1OC(c2ccc3c(c2)CCCC3)=C/C1=C/c1ccc2c(c1)OCO2	-13.4%	4%	14.1%	-25.1%	2.9%	-15.9%
CCC[N+](C)(C)C	5.65%	-28.2%	-1.15%	6.4%	1.6%	-5.45%
Cn1cnc2c(Cl)ncnc21	12.9%	34.5%	-20.9%	-18.4%	-0.55%	5.65%
O=C1CCC2(CC1)Cc1ccccc1C2O (configuration not stated)	-8.75%	-8.45%	18%	29.4%	-9.35%	-5.5%

Source: PubChem BioAssay (NCI)
